Screen size: about 190,000 compounds; about 1,300 (0.68%) were called active. Many of the other results were omitted from the sample, so actives are more common in it than they were. Unmarked numbers belong to inactive results. Cut-off read from the data, not from the text of the source: active = inhibition above about 50%; inactive = the rest.
The compounds below were run against Mannose-6-phosphate isomerase (Homo sapiens) (UniProt P34949) (assay: human PMI inhibitors, high substrate, primary screen, biochemical, fluorescence intensity, high mannose 6-phosphate (AID 1220)). Conditions: recombinant PMI enzyme, coupled fluorescence intensity; at 20 µM; hits give high values.
Sequence of Mannose-6-phosphate isomerase (Homo sapiens) (P34949 whole entry, looked up): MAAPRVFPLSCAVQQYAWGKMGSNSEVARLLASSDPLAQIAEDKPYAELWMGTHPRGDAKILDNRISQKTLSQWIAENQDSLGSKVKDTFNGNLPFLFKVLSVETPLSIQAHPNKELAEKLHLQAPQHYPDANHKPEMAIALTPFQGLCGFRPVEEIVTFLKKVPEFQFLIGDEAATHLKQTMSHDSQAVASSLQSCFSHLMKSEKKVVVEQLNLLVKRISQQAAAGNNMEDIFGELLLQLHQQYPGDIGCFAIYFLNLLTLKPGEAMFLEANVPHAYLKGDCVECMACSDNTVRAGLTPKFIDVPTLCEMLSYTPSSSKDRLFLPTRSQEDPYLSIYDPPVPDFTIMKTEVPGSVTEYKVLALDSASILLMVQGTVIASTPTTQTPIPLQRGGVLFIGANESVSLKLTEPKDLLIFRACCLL

Row | Compound | inhibition
1 | CCN(CC)c1ccc(/C=N/N(c2ccccc2)c2ccccc2)c(O)c1 | 30%
2 | NS(=O)(=O)c1ccc(CCNC(=O)NC2(C(F)(F)F)Oc3ccccc3O2)cc1 | -9.2%
3 | O=C(CSc1n[nH]c(-c2cccs2)n1)NCc1cccs1 | 0.2%
4 | COc1ccc(NC(=S)Nc2cccc(C(C)=O)c2)cc1OC | 50.5% (active)
5 | Oc1ccc2ccccc2c1C=Nc1cc(C(F)(F)F)ccc1N1CCCC1 | 52.1% (active)
6 | OCCn1c(CSc2nc3ccccc3n2CCO)nc2ccccc21 | 3%
7 | O=C(Nc1cccc(NC(=O)c2cccnc2)c1)c1cccnc1 | 7.6%
8 | COc1ccc(N2CCN(C(=O)COc3ccc4ccccc4c3)CC2)cc1 | 6.1%
9 | COc1cccc(NC(=O)CSc2nc3c(c(=O)n2C)SC(C)C3)c1 (configuration not stated) | 2.4%
10 | O=c1[nH]c2cc3c(cc2cc1CN(Cc1nnnn1CC1CCCO1)C1CCCC1)OCO3 (configuration not stated) | -6.2%
11 | COc1cc(C2C(C#N)=C(C)NC3=C2C(=O)CC(C)(C)C3)ccc1O (configuration not stated) | 3.8%
12 | CSc1ccc(/C=N/NC(=O)CNc2cccc3ccccc23)cc1 | 17.1%
13 | O=C(NC1=NCCS1)c1cccc(S(=O)(=O)N2CCCCC2)c1 | 7.1%
14 | CCOC(=O)c1cc(CC)sc1/N=C/C1=C(O)CC(C)(C)CC1=O | 7.3%
15 | O=C(Nc1ccccc1N1CCCCC1)c1ccc(-c2cccc(Cl)c2)o1 | 1.7%
16 | COc1cc(CNc2ccc(N3CCCC3)cc2)ccc1OCc1ccccc1 | 71.5% (active)
17 | COC(=O)C(CCSC)NC(=O)CNS(=O)(=O)c1ccc(Br)cc1 (configuration not stated) | -7.6%
18 | Cc1sc2cc3c(c(C(=O)c4ccccc4)[n+]2c1C)-c1cccc2cccc-3c12 | -1.5%
19 | Cc1c(C(=O)OC2CCCC2)[nH]c2c1C(=O)CC(c1ccco1)C2 (configuration not stated) | 23.1%
20 | COc1cc(/C=N/NC(=O)CC2(C)OCCCO2)ccc1OCc1ccc(Cl)cc1Cl | 51.1% (active)
21 | CCOC(=O)/C(C#N)=C/c1cc2ccc(C)cc2nc1Cl | 21.5%
22 | COc1cc(C(=O)OCCNC(=O)c2ccncc2)cc(OC)c1OC | -20%
23 | O=C(Nc1cccc(S(=O)(=O)Nc2ccccc2F)c1)c1ccc2ccccc2n1 | 44.1%

Row | Compound | inhibition
24 | CNc1nc2ccccc2n1N | -3.8%
25 | O=C(O)C1CCCCC1C(=O)Nc1cccc2ccccc12 (configuration not stated) | 54.6% (active)
26 | CCOC(=O)c1cc2c(ccn2C)n1CC(=O)N1CCC(C)CC1 | 13.8%
27 | Cc1cc(C)cc(NC(=O)C2(c3cccs3)CCOCC2)c1 | 3.6%
28 | COc1ccc(CCNC(=O)CS(=O)(=O)c2cn(CC(=O)N3CCCC3)c3ccccc23)cc1OC | 46.9%
29 | O=C(Nc1ccc2nsnc2c1)N1CCCCC1 | 24.1%
30 | CCc1nc2ccc(C(=O)Nc3ccc(NC(C)=O)cc3)cc2nc1CC | 7.1%
31 | O=C(Nc1ccc(NC(=O)c2cccs2)cc1)c1cccnc1 | -2.7%
32 | COc1nc(OC)nc(N2CCC(C(=O)NC3CCCCCC3)CC2)n1 | 1.4%
33 | C#CCNC(=O)C1=C[C@@H](c2ccccc2)C[C@@H](OCc2ccc(CO)cc2)O1 | 28.3%
34 | COC(=O)C1C(=O)c2c([nH]c(C(=O)OC3CCCC3C)c2C)CC1C (configuration not stated) | 12.3%
35 | CC1Cc2cc(/C(O)=C3/C(=O)C(=O)N(CCCn4ccnc4)C3c3ccncc3)ccc2O1 (configuration not stated) | -10.1%
36 | COCCCn1c(=N)c(C(=O)NCC2CCCO2)cc2c(=O)n3cccc(C)c3nc21 (configuration not stated) | 53.6% (active)
37 | COc1ccc2c(c1)CC/C2=N\OC(=O)c1cccc(C)c1 | 2.5%
38 | COc1ccc(/C=C2/CCc3ccccc3C2=O)cc1OC | 29.2%
39 | COc1ccc2nc(C)cc(SCC(=O)NNC(=O)COc3cccc4ccccc34)c2c1 | -3%
40 | CC(=O)OC1CC(C)(C)N(OC(=O)c2ccccc2)C(C)(C)C1 | -2.2%
41 | CCOc1ccc(C(NC(=O)/C=C/c2ccco2)c2ccc(OC)c(OC)c2)cc1 (configuration not stated) | 10.3%
42 | CC(=C/c1ccco1)/C=N/NC(=O)CSc1nnc(SCc2ccc(C)cc2)s1 | 49.4%
43 | CNc1nc2[nH]c(=O)c3c(c2s1)OC(N)=C(C#N)C3c1cccc(F)c1 (configuration not stated) | 54.7% (active)
44 | Cc1ccc(-n2nnnc2SCC(=O)NNC(=O)c2ccc([N+](=O)[O-])cc2)cc1 | 8.5%
45 | Cc1ccc2c(c1)N(CC(=O)N1CCN(c3nc4ccccc4s3)CC1)C(=O)C(C)O2 (configuration not stated) | 0.6%
46 | Cc1ccccc1CSCC(=O)c1c(N)n(C)c(=O)n(C)c1=O | 6.8%

Row | Compound | inhibition
47 | CCOc1cc(N2CCOCC2)c(OCC)cc1NC(=O)CSc1ncn[nH]1 | 53% (active)
48 | COc1ccc(NC(=S)Nc2ccccc2SC)c(OC)c1 | 20.7%
49 | COc1ccc(-c2nc(NC(=O)Cn3c(=O)oc4ccccc43)sc2C)cc1 | 16.1%
50 | CCN(CC)c1ccc(/C=N/N2CCOCC2)c(O)c1 | 53.7% (active)
51 | c1ccc2c(-n3cccn3)cccc2c1 | -0.8%
52 | O=C(CS(=O)CC(=O)N(c1cccc(F)c1)C(C(=O)NC1CCCCC1)c1ccco1)Nc1ccc(F)cc1 (configuration not stated) | -6.4%
53 | COc1cc(N2CCCC2)c(OC)cc1C=O | 53.6% (active)
54 | COc1cc(OC)c([N+](=O)[O-])cc1/C=N/NC(=O)c1ccncc1 | 58.7% (active)
55 | COC(=O)C(C)Sc1nc(N)c(NC(=O)c2ccco2)c(=O)[nH]1 (configuration not stated) | 1.6%
56 | CC(=O)Nc1ccc(NC2=C/C(=N/S(=O)(=O)c3cccs3)c3ccccc3C2=O)cc1 | 54.1% (active)
57 | COC1=C(OC)C(=O)C(CCCCCCCCCCO)=C(C)C1=O | 78.2% (active)
58 | CCc1cc(C(=O)Cc2cnn(-c3ccccc3)c2)c(O)cc1O | 15.5%
59 | O=C(COc1ccccc1)N(Cc1cc2ccccc2[nH]c1=O)CC1CCCO1 (configuration not stated) | 0.7%
60 | CN(c1ccc(OCC(=O)Nc2nc(-c3ccccc3)cs2)cc1)S(=O)(=O)c1ccc(F)cc1 | 8.4%
61 | Cc1c(C(=O)Nc2cccc3cccnc23)oc2ccccc12 | -0.2%
62 | O=C1c2ccccc2C(=O)N1CCN1CCCCC1 | 2.7%
63 | COc1ccc(C2CC(=O)N3CN(Cc4ccco4)CSC3=C2C#N)cc1 (configuration not stated) | 73.2% (active)
64 | O=C(O)c1ccc(COc2ccc3ccccc3c2/C=C2/NC(=O)N(c3ccccc3)C2=O)cc1 | 22.6%
65 | CC(=O)Nc1c(O)c2ccccc2[nH]c1=O | 17.5%
66 | CC(=O)Cc1cc(O)c2ccccc2c1OC(=O)c1ccccc1 | 68.6% (active)
67 | CC(C)c1ccc(CN(C)CC(O)c2ccccc2)cc1 (configuration not stated) | -2.2%

Source: PubChem BioAssay AID1220 (Sanford-Burnham Center for Chemical Genomics, 2008)
